From PubChem BioAssay (EPA / NIEHS) come the findings set out here.

The structures appear in SMILES notation. Results filed as inconclusive are left out. Calls of active or inactive are those of the source. How the source made its calls, unless noted: active means hit-call score of the fitted dose curve at least 0.9, where 1 is the maximum; inconclusive means response in the unintended direction; inactive means score below 0.9.

The nature of assay [1]: TOX21_p53_BLA_p2_viability: Viability Assessment in the Tox21 HCT-116 p53 Agonism Beta-lactamase Assay, Phase 2 (AID 2283591).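 Further: compound exposure lasted 16 h at 37 °C; actives lower the ATP signal meaning cytotoxicity.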 Put shortly: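 Cytotoxicity readout: CellTiter-Glo ATP luminescence, 30 min at room temperature, after the beta-lactamase read. Cells were HCT116 exposed 16 h at 37C to compounds pin-transferred at 217-fold dilution from DMSO stocks.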
In assay [2] the target is Cellular tumor antigen p53 (Homo sapiens) (UniProt P04637). In words: TOX21_p53_BLA_p2_ratio: Tox21 HCT-116 p53 Agonism Beta-lactamase Assay, Ratio, Phase 2 (AID 2283592). Put shortly:
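Plated HCT116 p53-bla cells (4000/well) received compound after 5 h, then 16 h at 37C/5% CO2. CCF4-AM added, 2 h RT. Ratio of 460 to 530 nm emission taken as the p53 reporter signal.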

Assay [3] is described as follows: TOX21_p53_BLA_p3_viability: Viability Assessment in the Tox21 HCT-116 p53 Agonism Beta-lactamase Assay, Phase 3 (AID 2283593). In short, it runs like this: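 Cellular ATP was quantified by CellTiter-Glo luminescence, read after 30 min at room temperature. Beforehand, HCT116 cells (4000/well) received compound 5 h post-seeding, 217-fold diluted from DMSO, then incubated 16 h at 37C.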

Assay [4] deals with Cellular tumor antigen p53 (Homo sapiens) (UniProt P04637). In words: TOX21_p53_BLA_p3_ratio: Tox21 HCT-116 p53 Agonism Beta-lactamase Assay, Ratio, Phase 3 (AID 2283596). Put shortly: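 Cells were seeded at 4000/well, rested 5 h at 37C, then dosed with DMSO compound solutions (217-fold dilution) for 16 h. CCF4-AM substrate was loaded for 2 h at room temperature, and the 460/530 nm emission ratio was fitted for gain of signal versus DMSO.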
Sequence of Cellular tumor antigen p53 (Homo sapiens) (P04637 whole entry, looked up): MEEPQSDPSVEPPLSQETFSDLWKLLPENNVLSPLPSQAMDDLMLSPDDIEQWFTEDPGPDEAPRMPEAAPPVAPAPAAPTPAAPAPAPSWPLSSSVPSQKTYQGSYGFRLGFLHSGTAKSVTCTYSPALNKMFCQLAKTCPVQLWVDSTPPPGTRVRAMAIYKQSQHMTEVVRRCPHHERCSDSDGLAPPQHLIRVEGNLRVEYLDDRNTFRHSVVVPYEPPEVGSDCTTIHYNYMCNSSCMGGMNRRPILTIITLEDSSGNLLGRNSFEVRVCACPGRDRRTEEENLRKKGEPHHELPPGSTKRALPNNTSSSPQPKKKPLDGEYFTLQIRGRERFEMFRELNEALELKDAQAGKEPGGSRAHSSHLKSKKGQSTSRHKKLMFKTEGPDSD

The nature of assay [5]: TOX21_p53_BLA_p4_viability: Viability Assessment in the Tox21 HCT-116 p53 Agonism Beta-lactamase Assay, Phase 4 (AID 2283597).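 Further: hits lower the luminescence signal meaning cytotoxicity.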 Put shortly:
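Readout: ATP luminescence (CellTiter-Glo), measured 30 min after reagent addition at RT. The reagent followed a 2 h CCF4-AM incubation, and the cells had been exposed to compound for 16 h at 37C.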

The target of assay [6] is Cellular tumor antigen p53 (Homo sapiens) (UniProt P04637). Kind of assay: TOX21_p53_BLA_p5_ratio: Tox21 HCT-116 p53 Agonism Beta-lactamase Assay, Ratio, Phase 5 (AID 2283599). Put shortly:
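Beta-lactamase reporter ratio (blue 460 nm over green 530 nm, 405 nm excitation) after 2 h CCF4-AM loading, in HCT-116 cells exposed 16 h at 37 C to compounds pinned at 217-fold dilution. Increases relative to DMSO baseline scored.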

Assay [7] is described as follows: TOX21_p53_BLA_p5_viability: Viability Assessment in the Tox21 HCT-116 p53 Agonism Beta-lactamase Assay, Phase 5 (AID 2283600). Put shortly: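 Workflow: seed 4000 cells per well, wait 5 h, add compounds (DMSO, 217-fold dilution), incubate 16 h, load CCF4-AM 2 h, add CellTiter-Glo, read luminescence after 30 min.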
Assay [8] has as its target Cellular tumor antigen p53 (Homo sapiens) (UniProt P04637). Kind of assay: TOX21_p53_BLA_p4_ratio: Tox21 HCT-116 p53 Agonism Beta-lactamase Assay, Ratio, Phase 4 (AID 2283601). In short, it runs like this:
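Signal is the blue/green (460nm/530nm) ratio of cleaved versus uncleaved CCF4-AM substrate, read after 2 h substrate loading. Cells were HCT116 carrying the p53-responsive beta-lactamase reporter, dosed 16 h at 37C, 5% CO2; CellTiter-Glo measured in parallel.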

The next assay has as its target PGR (gene 5241) (UniProt P06401). In words: TOX21_PR_BLA_Followup_Antagonist_ratio: Tox21 HEK293 Progesterone Receptor (PR) Antagonism Beta-lactamase Follow-Up Assay, Ratio (AID 2283934).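 Further: PR-UAS-bla HEK293T cells stimulated with 1 nM R5020 agonist for 16 hr.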 In short, it runs like this:
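Cells are plated, rested 6 hr, then dosed with test compound in DMSO and challenged with 1 nM promegestone. After 16 hr incubation, substrate loading for 2 h at room temperature precedes fluorescence reading; viability is measured in the same wells.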

A short description of assay [9]: TOX21_PR_BLA_Followup_Agonist_viability: Viability Assessment in the Tox21 HEK293 Progesterone Receptor (PR) Agonism Beta-lactamase Follow-Up Assay (AID 2283935).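 Further: signal loss means lower viability so actives are cytotoxic.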 Put shortly: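 Cells were plated in medium with 2% charcoal-stripped FBS and rested 6 hr. Compounds in DMSO were then added for 16 hr at 37C, followed by the FRET substrate step and CellTiter-Glo luminescence after 30 min.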

The nature of assay [10]: TOX21_PR_BLA_Followup_Antagonist_viability: Viability Assessment in the Tox21 HEK293 Progesterone Receptor (PR) Antagonism Beta-lactamase Follow-Up Assay (AID 2283936).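 Further: cells exposed to compound with R5020 agonist for 16 h; hits lower the luminescence signal meaning cytotoxicity.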 In short, it runs like this:
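PR-UAS-bla HEK293T cells in medium with 2% charcoal-stripped FBS were treated with compounds plus R5020 for 16 hr at 37C. After the beta-lactamase read, CellTiter-Glo was added to the same wells and luminescence read after 30 min at room temperature.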

Assay [11] can be described thus: TOX21_PR_LUC_Followup_Agonist_viability: Viability Assessment in the Tox21 HEK293 Progesterone Receptor (PR) Agonism Luciferase Follow-Up Assay (AID 2283941).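 Further: loss of signal means cytotoxicity so actives lower viability.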 In short, it runs like this: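 Multiplexed viability endpoint of the PR agonist luciferase follow-up: HEK293-PR-A-luc cells treated 16 h at 37C, with viability scored as decrease in CellTiter-Glo ATP signal.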

For assay [12], the target named is Thyroid hormone receptor alpha (Rattus norvegicus) + Thyroid hormone receptor beta (Rattus norvegicus) (UniProt P18113+P63059). In words: TOX21_TR_LUC_GH3_Agonist_Followup: Tox21 GH3 Thyroid Hormone Receptor Agonism Luciferase Follow-Up Assay (AID 2283939). In short, it runs like this:
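Agonist-mode confirmatory run: 15 concentrations (5 nM to 92 uM final) on GH3 rat pituitary cells, 24 h at 37C/5% CO2, T3 as positive control. Luminescence read with ONE-Glo after 30 min.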

Assay [13] concerns the target THRA (gene 7067) (UniProt P10827). In words: TOX21_TRA_COA_Agonist_Followup_ratio: Tox21 Thyroid Hormone Receptor alpha Agonism through Coactivator Recruitment Follow-Up Assay, Ratio (AID 2283948; active means hit-call score of the fitted dose curve at least 0.9, where 1 is the maximum; inactive means score below 0.9). Put shortly: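 Follow-up specificity assay in which TRα ligand-binding domain, expressed as a GST fusion, recruits a fluorescein-labelled SRC-2 peptide. Energy transfer from a terbium anti-GST antibody gives the acceptor/donor ratio, fitted upward relative to DMSO.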

The target in assay [14] is THRB (gene 7068) (UniProt P10828). Kind of assay: TOX21_TRB_BLA_Agonist_Followup_ratio: Tox21 Thyroid Hormone Receptor beta Agonism Beta-lactamase (BLA) Follow-Up Assay, Ratio (AID 2283954). Put shortly:
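Agonist mode: compounds (11-point, triplicate) incubated 18 h with HEK293T cells carrying GAL4-DBD/human TRβ-LBD and UAS-β-lactamase. Blue/green (460/530 nm) FRET ratio read after 2 h CCF4-AM loading; CellTiter-Glo viability run in the same plates.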

The target is the same in assay [15]. Kind of assay: TOX21_TRB_COA_Agonist_Followup_ratio: Tox21 Thyroid Hormone Receptor beta Agonism through Coactivator Recruitment Follow-Up Assay, Ratio (AID 2283963; active means hit-call score of the fitted dose curve at least 0.9, where 1 is the maximum; inactive means score below 0.9). Put shortly:
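Cell-free TR-FRET coactivator recruitment: GST-tagged TRβ LBD (5.0 nM) with 0.10% BSA incubated with compound, then fluorescein-SRC-2 peptide (200 nM) and Tb-anti-GST antibody (2 nM) added. 520:495 nm ratio normalized to DMSO (0%) and T3 (100%).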

Assay [16] concerns the target Retinoic acid receptor RXR-alpha (Homo sapiens) (UniProt P19793). Kind of assay: TOX21_TR_RXR_BLA_Agonist_Followup_ratio: Tox21 Thyroid Hormone Receptor beta Retinoid X Receptor alpha (RXRa) Agonism Beta-lactamase (BLA) Follow-Up Assay, Ratio (AID 2283968). Put shortly:
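Cells were first allowed to attach for 5 h, after which compounds in DMSO were pinned at 11 concentrations and incubated 16 h at 37C. LiveBLAzer CCF4-AM substrate was then added for 2 h at room temperature before reading 460 and 530 nm fluorescence.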

Assay [17] in a line: TOX21_TR_RXR_BLA_Agonist_Followup_viability: Viability Assessment in the Tox21 Thyroid Hormone Receptor beta Retinoid X Receptor alpha (RXRa) Agonism Beta-lactamase (BLA) Follow-Up Assay (AID 2283970). In short, it runs like this:
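Viability counter-screen run alongside the RXRa bla follow-up: HEK293T reporter cells were treated for 16h at 37C in stripped-serum medium, then ATP was quantified by luciferase-coupled CellTiter-Glo. Decreased signal relative to DMSO marked cytotoxicity.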

The target of assay [18] is THRA (gene 7067) (UniProt P10827). In words: TOX21_TRA_COA_Antagonist_Followup_ratio: Tox21 Thyroid Hormone Receptor alpha Antagonism through Coactivator Recruitment Follow-Up Assay, Ratio (AID 2283953). Put shortly: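 GST-TRα LBD 2.5 nM, BSA 0.10%, + cpd; then FITC-SRC-2 peptide 200 nM + Tb-anti-GST Ab 2 nM. TR-FRET ratio 520/495 nm. Norm: DMSO = 0%, T3 = 100%.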
Sequence of THRA (gene 7067) (P10827 whole entry, looked up, the tested form may be a part): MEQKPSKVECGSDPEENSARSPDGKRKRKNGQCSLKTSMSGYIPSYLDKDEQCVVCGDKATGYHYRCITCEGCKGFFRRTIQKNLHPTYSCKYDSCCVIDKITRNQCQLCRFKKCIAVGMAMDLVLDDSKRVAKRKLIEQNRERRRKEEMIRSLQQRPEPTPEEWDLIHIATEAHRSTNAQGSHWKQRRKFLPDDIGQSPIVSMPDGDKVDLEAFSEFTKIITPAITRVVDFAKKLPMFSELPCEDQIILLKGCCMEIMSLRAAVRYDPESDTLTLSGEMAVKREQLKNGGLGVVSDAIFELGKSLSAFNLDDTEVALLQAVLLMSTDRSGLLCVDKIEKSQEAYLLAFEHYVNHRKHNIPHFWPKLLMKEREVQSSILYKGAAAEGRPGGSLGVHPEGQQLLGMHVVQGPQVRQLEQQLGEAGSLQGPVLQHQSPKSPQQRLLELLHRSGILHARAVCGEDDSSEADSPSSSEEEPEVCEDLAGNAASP
Assay [19] has as its target THRB (gene 7068) (UniProt P10828). Kind of assay: TOX21_TRB_BLA_Antagonist_Followup_ratio: Tox21 Thyroid Hormone Receptor beta Antagonism Beta-lactamase (BLA) Follow-Up Assay, Ratio (AID 2283958). In short, it runs like this: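 Cells were plated and allowed to attach for 5 h, then dosed with compounds in DMSO at 11 concentrations for 18 h at 37C. Beta-lactamase reporter activity was measured via CCF4-AM FRET as the 460:530 nm ratio.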

A short description of assay [20]: TOX21_TRB_BLA_Antagonist_Followup_viability: Viability Assessment in the Tox21 Thyroid Hormone Receptor beta Antagonism Beta-lactamase (BLA) Follow-Up Assay (AID 2283961). Put shortly: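 TRβ-bla HEK293T (human TRβ LBD fused to GAL4 DBD), 3,000 cells/well, 2% charcoal-stripped FBS, phenol red-free medium; 18 h compound exposure, 37C; CellTiter-Glo 30 min RT; luminescence, loss-of-signal readout.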

Assay [21] can be described thus: TOX21_TR_RXR_BLA_Antagonist_Followup_viability: Viability Assessment in the Tox21 Thyroid Hormone Receptor beta Retinoid X Receptor alpha (RXRa) Antagonism Beta-lactamase (BLA) Follow-Up Assay (AID 2283979). Put shortly: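 Follow-up compounds (11 concentrations, triplicate) were incubated 16 h at 37C/5% CO2 with HEK293T RXRa-bla cells seeded at 2,500/well in charcoal-stripped-serum medium. ATP content by CellTiter-Glo luminescence gave viability; curves fitted in both directions against DMSO.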

Sequence of THRB (gene 7068) (P10828 whole entry, looked up, the tested form may be a part): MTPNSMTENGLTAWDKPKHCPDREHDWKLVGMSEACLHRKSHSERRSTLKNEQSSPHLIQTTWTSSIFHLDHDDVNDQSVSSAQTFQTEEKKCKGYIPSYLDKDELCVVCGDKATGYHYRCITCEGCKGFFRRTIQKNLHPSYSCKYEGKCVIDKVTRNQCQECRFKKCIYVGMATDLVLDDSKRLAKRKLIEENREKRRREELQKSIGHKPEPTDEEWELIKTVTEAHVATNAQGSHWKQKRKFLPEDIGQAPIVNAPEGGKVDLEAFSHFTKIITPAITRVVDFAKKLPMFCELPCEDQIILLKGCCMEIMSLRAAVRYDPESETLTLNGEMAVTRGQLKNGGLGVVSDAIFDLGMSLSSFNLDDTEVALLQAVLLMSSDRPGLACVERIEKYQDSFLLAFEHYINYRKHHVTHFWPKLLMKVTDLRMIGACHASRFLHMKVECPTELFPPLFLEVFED
Sequence of Thyroid hormone receptor alpha (Rattus norvegicus) + Thyroid hormone receptor beta (Rattus norvegicus) (P63059 whole entry, looked up): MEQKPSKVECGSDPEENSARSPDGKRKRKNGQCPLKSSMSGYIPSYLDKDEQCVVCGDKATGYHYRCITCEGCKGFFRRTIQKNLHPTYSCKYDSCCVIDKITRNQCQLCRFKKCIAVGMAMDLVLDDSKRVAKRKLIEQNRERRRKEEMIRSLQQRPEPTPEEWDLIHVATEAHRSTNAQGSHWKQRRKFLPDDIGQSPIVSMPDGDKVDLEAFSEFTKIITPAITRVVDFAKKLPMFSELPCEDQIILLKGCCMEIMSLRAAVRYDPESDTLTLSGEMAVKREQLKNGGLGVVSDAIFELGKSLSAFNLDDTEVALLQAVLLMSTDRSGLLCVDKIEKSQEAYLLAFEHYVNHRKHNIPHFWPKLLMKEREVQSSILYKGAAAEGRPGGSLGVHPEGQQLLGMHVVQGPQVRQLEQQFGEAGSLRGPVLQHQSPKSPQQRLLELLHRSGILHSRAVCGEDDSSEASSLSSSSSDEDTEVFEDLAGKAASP
Sequence of Thyroid hormone receptor alpha (Rattus norvegicus) + Thyroid hormone receptor beta (Rattus norvegicus) (P18113 whole entry, looked up): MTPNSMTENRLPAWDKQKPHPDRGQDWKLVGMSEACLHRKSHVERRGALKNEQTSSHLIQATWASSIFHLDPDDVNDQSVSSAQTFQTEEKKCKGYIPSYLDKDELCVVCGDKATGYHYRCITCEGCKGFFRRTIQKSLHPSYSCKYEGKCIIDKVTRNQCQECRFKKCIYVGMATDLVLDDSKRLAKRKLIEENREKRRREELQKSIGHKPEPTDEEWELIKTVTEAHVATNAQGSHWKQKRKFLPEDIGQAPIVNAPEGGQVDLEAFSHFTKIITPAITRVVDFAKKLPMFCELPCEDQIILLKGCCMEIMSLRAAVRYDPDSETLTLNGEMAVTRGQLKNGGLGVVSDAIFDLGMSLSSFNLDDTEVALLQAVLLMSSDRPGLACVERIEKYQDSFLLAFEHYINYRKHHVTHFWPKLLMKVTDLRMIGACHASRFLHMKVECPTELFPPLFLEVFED
Sequence of PGR (gene 5241) (P06401 whole entry, looked up): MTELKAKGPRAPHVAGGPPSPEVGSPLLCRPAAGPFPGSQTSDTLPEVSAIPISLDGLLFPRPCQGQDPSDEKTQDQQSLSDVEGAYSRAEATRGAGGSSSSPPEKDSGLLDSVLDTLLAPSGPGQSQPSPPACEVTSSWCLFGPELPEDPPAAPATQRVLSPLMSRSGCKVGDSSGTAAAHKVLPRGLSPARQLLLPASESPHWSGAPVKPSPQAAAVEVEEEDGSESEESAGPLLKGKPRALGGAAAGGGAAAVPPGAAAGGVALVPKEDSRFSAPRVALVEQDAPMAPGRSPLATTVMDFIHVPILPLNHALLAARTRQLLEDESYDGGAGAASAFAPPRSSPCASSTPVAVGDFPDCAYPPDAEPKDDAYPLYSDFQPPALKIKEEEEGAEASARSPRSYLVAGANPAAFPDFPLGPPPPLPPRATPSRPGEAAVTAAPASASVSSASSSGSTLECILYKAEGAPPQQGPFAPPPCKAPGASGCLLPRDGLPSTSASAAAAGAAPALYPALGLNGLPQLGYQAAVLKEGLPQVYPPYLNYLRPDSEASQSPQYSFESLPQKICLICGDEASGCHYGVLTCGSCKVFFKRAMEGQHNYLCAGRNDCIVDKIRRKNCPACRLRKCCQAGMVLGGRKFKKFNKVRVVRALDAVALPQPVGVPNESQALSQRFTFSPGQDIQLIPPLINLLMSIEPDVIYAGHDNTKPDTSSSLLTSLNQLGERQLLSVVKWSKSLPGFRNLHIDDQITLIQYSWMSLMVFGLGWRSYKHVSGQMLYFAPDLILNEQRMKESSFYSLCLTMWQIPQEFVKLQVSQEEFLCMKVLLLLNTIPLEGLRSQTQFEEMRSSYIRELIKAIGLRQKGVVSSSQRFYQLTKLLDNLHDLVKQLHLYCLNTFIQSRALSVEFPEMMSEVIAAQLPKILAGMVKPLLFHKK
Sequence of Retinoic acid receptor RXR-alpha (Homo sapiens) (P19793 whole entry, looked up): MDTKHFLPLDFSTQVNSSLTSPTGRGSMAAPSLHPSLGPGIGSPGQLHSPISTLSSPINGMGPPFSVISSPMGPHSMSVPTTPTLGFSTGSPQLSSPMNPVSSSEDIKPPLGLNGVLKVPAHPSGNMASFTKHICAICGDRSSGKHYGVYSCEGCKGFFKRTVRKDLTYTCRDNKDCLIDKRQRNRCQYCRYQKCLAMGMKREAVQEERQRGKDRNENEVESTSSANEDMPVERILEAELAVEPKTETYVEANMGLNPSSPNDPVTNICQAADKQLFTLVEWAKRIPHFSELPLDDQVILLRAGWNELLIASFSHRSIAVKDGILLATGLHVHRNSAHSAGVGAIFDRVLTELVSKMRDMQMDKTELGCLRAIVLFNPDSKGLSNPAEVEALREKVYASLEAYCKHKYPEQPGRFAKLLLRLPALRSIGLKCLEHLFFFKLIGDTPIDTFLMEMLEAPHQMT

In the case of `COC(=O)C1=C(C)NC(C)=C(C(=O)OCC(C)=O)C1c1ccccc1[N+](=O)[O-]` (stereo not drawn), the outcome in assay [1], in assay [2], in assay [3], in assay [4], in assay [5] and in [6] was inactive. In addition, the molecule was classed as inactive (in [7]; in assay [8]; in the assay with PGR (gene 5241); in assay [9]; in assay [10]; in assay [11]).

Consider `CC(C)(C)CC(C)(C)c1ccc(O)c(Cc2ccc(Cl)cc2Cl)c1`, for which the AC50 in assay [1] is 23 µM (active); in assay [2], 35.4 µM (active); in [3] it was 20.1 µM (active); in [4], 30.9 µM (active); in assay [5] it was 10.9 µM (active); in assay [6], 28.1 µM (active). Also, the AC50 in assay [7] is 13.8 µM (active); in assay [12], 2.83 µM (active); with THRA (gene 7067) [13], 12.1 µM (active); with THRB (gene 7068) [15], 12.2 µM (active). Besides, the result (in [8]; in the assay with THRB (gene 7068) [14]; in assay [16]; in assay [17]) was inactive.

Regarding `CCCC(=O)O[C@]1(C(=O)CCl)[C@@H](C)C[C@H]2[C@@H]3CCC4=CC(=O)C=C[C@]4(C)[C@@]3(F)C(=O)C[C@@]21C`, the molecule was classed as inactive in assay [1], in assay [2], in assay [3], in assay [4], in [5] and in [6]. The molecule was called inactive (in assay [7]; in [8]; in the assay with THRA (gene 7067) [18]; with THRB (gene 7068) [19]; in assay [20]; in assay [21]).
